Only some compounds are listed: those with a hit (about 13% of all), similar ones and a draw of the others.
USP17 inh: inhibitors of human USP17 deubiquitinase. 6.5% of 47,000 active. inhibition, % at 50 µM. purified USP17, Ub-rhodamine cleavage fluorescence, 3 h
USP8 inh: inhibitors of human USP8 deubiquitinase; Ubiquitin carboxyl-terminal hydrolase 8 (Homo sapiens), P40818; purified USP8, Ub-rhodamine cleavage fluorescence, 30 min; inhibition, % at 20 µM; 4.2% of 47,000 active
USP28 inh: inhibitors of human USP28 deubiquitinase; AID 1645857, 2021; 3% of 47,000 active; purified USP28, Ub-rhodamine cleavage fluorescence, 30 min; Ubiquitin carboxyl-terminal hydrolase 28 (Homo sapiens), Q96RU2; inhibition, % at 25 µM
Target sequence (Q96RU2 whole entry, looked up): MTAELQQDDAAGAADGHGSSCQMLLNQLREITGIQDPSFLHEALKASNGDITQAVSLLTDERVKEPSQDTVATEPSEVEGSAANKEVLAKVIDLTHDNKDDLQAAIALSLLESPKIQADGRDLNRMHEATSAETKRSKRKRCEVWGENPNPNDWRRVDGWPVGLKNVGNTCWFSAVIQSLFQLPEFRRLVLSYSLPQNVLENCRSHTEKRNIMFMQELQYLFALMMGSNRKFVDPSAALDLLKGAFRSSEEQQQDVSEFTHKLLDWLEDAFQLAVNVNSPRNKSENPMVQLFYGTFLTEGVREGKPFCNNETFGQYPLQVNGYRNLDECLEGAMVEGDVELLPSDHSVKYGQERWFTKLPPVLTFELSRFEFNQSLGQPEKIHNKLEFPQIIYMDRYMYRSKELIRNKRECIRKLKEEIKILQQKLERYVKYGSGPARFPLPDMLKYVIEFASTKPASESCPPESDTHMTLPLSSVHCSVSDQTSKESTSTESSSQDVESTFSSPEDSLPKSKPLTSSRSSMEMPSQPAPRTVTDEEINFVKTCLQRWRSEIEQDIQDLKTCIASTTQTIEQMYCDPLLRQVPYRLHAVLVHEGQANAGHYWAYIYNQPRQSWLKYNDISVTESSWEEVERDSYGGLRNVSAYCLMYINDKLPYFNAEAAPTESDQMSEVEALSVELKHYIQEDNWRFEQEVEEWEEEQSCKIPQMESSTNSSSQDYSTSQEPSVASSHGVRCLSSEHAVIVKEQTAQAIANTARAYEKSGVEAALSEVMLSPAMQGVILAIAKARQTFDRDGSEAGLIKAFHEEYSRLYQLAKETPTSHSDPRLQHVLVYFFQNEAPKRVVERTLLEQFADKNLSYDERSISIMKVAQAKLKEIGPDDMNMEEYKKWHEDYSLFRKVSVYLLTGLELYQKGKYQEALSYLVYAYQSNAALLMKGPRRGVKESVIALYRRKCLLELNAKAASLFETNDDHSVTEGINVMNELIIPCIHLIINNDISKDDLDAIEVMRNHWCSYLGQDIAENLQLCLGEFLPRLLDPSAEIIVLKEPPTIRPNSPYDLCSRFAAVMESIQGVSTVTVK
USP30 block: inhibitors of human USP30 deubiquitinase | inhibition, % at 25 µM | 5.3% of 47,000 active | purified USP30, Ub-rhodamine cleavage fluorescence
A number is an active result. Rule as the data show it: active = inhibition above about 30%; inactive = the rest.

COc1cccc(-c2noc(NCc3ccccc3)n2)c1OC was read as USP17 inh inactive, USP8 inh inactive, USP28 inh inactive and USP30 block inactive.
CC(=O)c1ccc(NS(=O)(=O)c2ccc3c(c2)OCCN3C(C)=O)cc1 was read as USP17 inh inactive, USP8 inh inactive, USP28 inh inactive and USP30 block inactive.
Cc1nn(-c2ccc(Cl)cc2)c2[nH]c(=O)c(CNCCN(C)C)cc12 was read as USP17 inh inactive, USP8 inh 53, USP28 inh inactive and USP30 block inactive.
COc1cc2cc3c(c(O)c2c(O)c1-c1c(OC)cc2cc4c(c(O)c2c1O)C(=O)OC1CC(C)OC41)C(=O)OC1CC(C)OC31 (stereo unspecified) was read as USP17 inh 61, USP8 inh 58, USP28 inh inactive and USP30 block inactive.
O=C(CS(=O)(=O)C1CCCC1)N(CC1CC1)C1CCCCC1 was read as USP17 inh inactive, USP8 inh inactive, USP28 inh inactive and USP30 block inactive.
Screening COC(=O)Nc1cccn(Cc2c(Cl)cccc2Cl)c1=O returned USP17 inh 88, USP8 inh 93, USP28 inh 88 and USP30 block 52.
`N#Cc1cccc(NC(=O)c2ccc3c(=O)n4c(nc3c2)CCCCC4)c1` gave USP17 inh 36, USP8 inh inactive, USP28 inh inactive and USP30 block inactive.
Screening O=C1c2cccc(O)c2C(=O)c2c(O)cccc21 returned USP17 inh inactive, USP8 inh inactive, USP28 inh inactive and USP30 block inactive.
Screening O=C(c1cc2c(s1)-c1ccccc1S(=O)(=O)C2)N1CCN(c2ccccc2F)CC1 returned USP17 inh inactive, USP8 inh inactive, USP28 inh inactive and USP30 block inactive.
For Cc1nc2cccnc2n1C1CCN(C(=O)c2cc3cc(Cl)ccc3[nH]2)C1 (stereo unspecified) the results were USP17 inh 31, USP8 inh inactive, USP28 inh 42 and USP30 block 54.
CCc1ccc(NC(=O)CCNc2cc(C)nc3nc(-c4cccnc4)nn23)cc1 was read as USP17 inh 34.4, USP8 inh inactive, USP28 inh inactive and USP30 block inactive.
Screening CCCCCC(=O)N1c2ccccc2NC2=C(C(=O)CC(c3ccco3)C2)C1c1cc(OC)c(OC)c(OC)c1 (stereo unspecified) returned USP17 inh 34, USP8 inh inactive, USP28 inh inactive and USP30 block inactive.
`CCc1cc(=O)oc2cc(OCC(=O)NC(c3ccccc3)c3ccccc3)ccc12` gave USP17 inh inactive, USP8 inh inactive, USP28 inh inactive and USP30 block 44.
Screening CC1CCN(c2nnc(-c3nc(C4CC4)no3)c3ccccc23)CC1 returned USP17 inh inactive, USP8 inh inactive, USP28 inh inactive and USP30 block 57.
For O=C(Cn1ccc2cc(S(=O)(=O)N3CCCC3)ccc21)NCCCc1ccccc1 the results were USP8 inh inactive, USP28 inh inactive and USP30 block inactive.
For COC(=O)c1ccc(C(=O)Nc2ccc(S(=O)(=O)Nc3cc(OC)ncn3)cc2)cc1 the results were USP17 inh inactive, USP8 inh inactive, USP28 inh inactive and USP30 block inactive.
O=C(NC1CC1)c1ccc2c(=O)n3c(nc2c1)CCCC3 was read as USP17 inh inactive and USP8 inh inactive.
Screening Cc1nn(-c2ccc(Cl)cc2)c2[nH]c(=O)c(CNCC3CCCO3)cc12 (stereo unspecified) returned USP17 inh inactive, USP8 inh 86, USP28 inh inactive and USP30 block inactive.
Screening Cc1ccc(-c2noc(CNc3ccc(Oc4ccccc4)cc3)n2)cc1 returned USP17 inh inactive, USP8 inh 79, USP28 inh inactive and USP30 block inactive.
CN(Cc1cc(=O)n2ccsc2n1)c1ccccc1 was read as USP17 inh inactive, USP8 inh 35, USP28 inh inactive and USP30 block inactive.
`Cc1noc(C)c1CN1CCC(NC(=O)c2cccc(Cl)c2)CC1` gave USP17 inh inactive, USP8 inh inactive, USP28 inh inactive and USP30 block inactive.
`Cc1csc2ncc(C(=O)N3CCN(c4ccc(F)cc4)CC3)c(=O)n12` gave USP17 inh inactive, USP8 inh inactive, USP28 inh inactive and USP30 block inactive.
COc1cccc(NC(=O)CCCSc2nc3ccccc3[nH]2)c1 was read as USP17 inh inactive, USP8 inh inactive, USP28 inh 37 and USP30 block inactive.
`Cc1nn(-c2ccc(Cl)cc2)c2[nH]c(=O)c(CNCc3ccco3)cc12` gave USP17 inh inactive, USP8 inh 44, USP28 inh inactive and USP30 block inactive.
O=C1CCSc2ccc(S(=O)(=O)Nc3ccc(F)c(Cl)c3)cc2N1 was read as USP17 inh inactive, USP8 inh inactive, USP28 inh inactive and USP30 block inactive.
Screening Cc1ccc(C(=O)NC(C(=O)OCC(=O)c2cc(C)n(-c3ccc4c(c3)OCO4)c2C)C(C)C)cc1 (stereo unspecified) returned USP17 inh inactive, USP8 inh 52.3, USP28 inh inactive and USP30 block inactive.
`O=C(NC(Cc1ccccc1)c1nc2ccccc2[nH]1)c1ccc(-n2cnnn2)cc1` (stereo unspecified) gave USP17 inh inactive, USP8 inh 43, USP28 inh inactive and USP30 block inactive.
`COc1ccc(C2[C@@H]3CCCC[C@]3(O)CCN2CC(=O)Nc2ccc(C)cc2)cc1` (stereo partly specified) gave USP17 inh inactive, USP8 inh inactive, USP28 inh inactive and USP30 block inactive.
O=C(NCc1ccccc1F)c1nc2n(n1)-c1ccccc1S(=O)(=O)N2 was read as USP17 inh inactive, USP8 inh inactive, USP28 inh inactive and USP30 block inactive.
CC(C)NC(=O)[C@H]1C[C@@H]2CN(S(=O)(=O)c3ccccc3)C[C@H]1O2 was read as USP17 inh inactive, USP8 inh inactive, USP28 inh inactive and USP30 block inactive.
`COc1ccc(NC(=O)c2cc(S(=O)(=O)N(C)C)ccc2N2CCCC2)cc1Cl` gave USP17 inh inactive, USP8 inh inactive, USP28 inh inactive and USP30 block inactive.
Screening O=C(Nc1ccccc1)C1Cn2ccnc2C2(CCN(C(=O)C3CCC3)CC2)O1 (stereo unspecified) returned USP17 inh inactive, USP8 inh inactive, USP28 inh inactive and USP30 block inactive.
For COc1cc2ccccc2cc1C(=O)NCc1ccccc1 the results were USP17 inh inactive, USP8 inh inactive, USP28 inh inactive and USP30 block inactive.
For CCCOc1ccc(C(=O)Nc2ccc(OCC)c3ncccc23)cc1 the results were USP17 inh inactive, USP8 inh inactive, USP28 inh inactive and USP30 block inactive.
For O=C(COC(=O)c1ccc2[nH]c3c(c2c1)CCCC3)Nc1ccccc1Cl the results were USP17 inh inactive, USP8 inh inactive, USP28 inh inactive and USP30 block inactive.
For N#Cc1ccccc1CN1C(=O)c2ccccc2S1(=O)=O the results were USP17 inh inactive, USP8 inh inactive, USP28 inh inactive and USP30 block inactive.
`Cc1ccc(CNC(=O)CCCn2c(=O)c3ccccc3n(Cc3cccc(F)c3)c2=O)cc1` gave USP17 inh 39, USP8 inh inactive, USP28 inh inactive and USP30 block inactive.

Source: PubChem BioAssay
